An excerpt weighted towards active compounds, which were near 19% of everything screened.
Pf growth 96h: P. falciparum growth inhibition at 96 hours. actives 6.9% (n = 320,000). Potency, µM (doses to about 28.7 µM), for inactives: at the top dose activity change, negative = inhibition, actives largely listed as inhibitors. P. falciparum luciferase reporter growth, 96 h; also: potency is read from the fitted curve at half-maximal effect; % is scaled to controls: 0 for no effect and ±100 for the full control effect
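Delayed-death screen, second-generation endpoint: infected erythrocytes, 2% hematocrit, 0.05% parasitemia final; 96 hours at 37 C, 5% CO2; luciferase detection reagent; luminescence decrease equals reduced growth.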
SARS PLP yeast: SARS-CoV PLP inhibition in yeast | S. cerevisiae expressing SARS-CoV PLpro, growth rescue | Potency, µM (top dose mostly 32.9 µM), for the others: at the highest dose activity, positive = growth rescue, hits mostly activators | actives 0.19% (n = 330,000) | AID 485353; calls by dose curve; also: potency is read from the fitted curve at half-maximal effect; 0% is about no effect; nearly all actives have a fitted effect of over 55% in size
AMA1-RON2 inh: AMA1-RON2 (P. falciparum) interaction inhibition; AlphaScreen AMA1-biotinylated RON2 peptide binding; Potency, µM (top dose mostly 58.2 µM), for the others: top-dose activity change, negative = inhibition, hits mostly inhibitors; actives 0.2% (n = 360,000);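 also: potency is read from the fitted curve at half-maximal effect; 0% = vehicle wells and -100% = peptide control; nearly all actives have a fitted effect of over 45% in size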
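AMA1 (3D7) with his tag at 25 nM final met compounds first, then biotinylated RON2 peptide at 25 nM; detection used donor plus acceptor beads, 10 µg/mL apiece, read by AlphaScreen after 30 min at room temperature.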
Cycloheximide cs: affects cycloheximide protein synthesis inhibition readout, counter-screen | cell reporter, cycloheximide protein synthesis inhibition counterscreen | max response, % | actives 12% (n = 300,000) | AID 2314; in the data active = max response mostly above about 13%, no sharp cut-off; inactive = mostly below about 14%; also: read at 38.3 µM for the half of the compounds with a filed dose; 0% is about no effect
Shiga inhibitor: Shiga toxin inhibition; AID 2315; inhibition, % at 38.7 µM; Vero cells, Shiga toxin protein synthesis inhibition reporter; actives 9.2% (n = 290,000); in the data active = inhibition mostly above about 28%, no sharp cut-off; inactive = mostly below about 43%; also: 0% is about no effect
Pf growth 48h: inhibits P. falciparum growth in the first generation, 48 h. P. falciparum luciferase growth in erythrocytes, 48 h. Potency, µM (titrated, usually from 28.7 µM), inactives show top-dose activity change, negative = inhibition, most hits filed as inhibitors. actives 5.9% (n = 310,000). AID 504832; also: potency is read from the fitted curve at half-maximal effect; % is scaled to controls: 0 for no effect and ±100 for the full control effect
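Read-out is firefly luciferase luminescence from an integrated reporter in P. falciparum, so falling signal marks reduced parasite growth. Infected erythrocytes were at 2% hematocrit and 0.1% parasitemia (final) in Albumax-supplemented RPMI 1640.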
An asterisk follows results filed as active; ? = inconclusive; . = no result given; [ ] = another dose, or the depositor's remark. Unless noted, calls follow the shape of the dose curve; as a rule, active = well fitted curve in the direction sought with a large enough effect; inconclusive = small, poorly fitted or top-dose-only effect, or another doubt; inactive = no such curve, though single readings can be large; an effect the other way counts as inactive or inconclusive.

SMILES	Pf growth 96h	SARS PLP yeast	AMA1-RON2 inh	Cycloheximide cs	Shiga inhibitor	Pf growth 48h
O=C1C(Cl)=C(Nc2cccc(O)c2)C(=O)N1Cc1ccccc1	4.7µM*	-2%	-26%	1	-5	-24%
Cc1onc(-c2ccccc2Cl)c1C(=O)Nc1ccccc1O	-18%	-3%	-13%	-1	14	-28%
O=C(O)C(=O)/C(=C\c1cccc2ccccc12)c1ccc2ccccc2n1	20%	-7%	17%	1	-11	.
N#Cc1c(N)nc2c(c1-c1ccccc1)CCC2	34%	-2%	-9%	20	29	1%
COC(=O)C(C(=O)OC)c1cc2c(cc1CNS(=O)(=O)c1ccc(C)cc1)OCO2	.	.	-8%	.	.	.
COc1ccc(/C=N/NC(=O)c2cccc(OC(F)(F)C(F)F)c2)cc1O	21%	-4%	-5%	2	-1	21%
N/C(=N\OC(=O)Oc1ccccc1)c1cccc([N+](=O)[O-])c1	26%	6%	16%	7	-7	7%
COc1cc(/C=C2/CC/C(=C/c3ccc(O)c(OC)c3)C2=O)ccc1O	?	-1%	-20%	11	52	3.3µM*
CC(C(=O)O)n1cc(Cl)cn1 (stereo unspecified)	41%	-4%	11%	-5	-5	6%
COc1cc(OC)cc(C(=O)N2CCN(S(=O)(=O)c3ccc(Cl)s3)CC2)c1	?	2%	2%	.	.	?
CCOC(=O)c1c(NC(=O)COc2cccc3c2CCN(C)C3=O)sc2c1CCC2	13µM*	-6%	-1%	-3	6	?
CC(=O)NCCC(=O)Nc1nc(-c2ccccc2Cl)cs1	-5%	-1%	-4%	8	22	-18%
COc1cccc(CNC(C)(C)CO)c1OCc1ccc(Cl)cc1	-11%	-1%	-3%	-3	-10	?
Cn1ccsc1=NC(=O)c1ccc(Cl)c([N+](=O)[O-])c1	1%	-1%	6%	16*	53*	6%
O=C(Nc1ccc(OCc2ccccc2)cc1)c1cccs1	137%	-4%	6%	44*	.	76%
Brc1ccc(-c2cnnc(N3CCCC3)n2)cc1	?	-16%	9%	1	7	3.3µM*
COc1cc(/C=C2\COC/C(=C\c3ccc(O)c(OC)c3)C2=O)ccc1O	?	-1%	-29%	33*	37*	10µM*
CCn1cc(/C=N/NC(=O)c2ccc3c(c2)OCO3)cn1	57%	16%	27%	35*	24	-32%
Cc1ccc(C(=O)CC(=O)c2ccccc2)cc1	3.7µM*	?	101%	48*	66*	45%
O=C1CCC(CCC(=O)N2CCCC(C(=O)c3cccc(C(F)(F)F)c3)C2)=NN1 (stereo unspecified)	13%	0%	?	11*	15	47%
Nc1nc(OCC(F)(F)F)cc(Oc2ccccc2F)n1	23%	0%	-8%	22*	80*	4%
COc1ccc(CCCc2nnc(SCC(=O)Nc3nc(C)cs3)n2C)cc1	.	1%	-8%	-3	-12	10µM*
CCc1ccc(NC(=O)CSc2nnc(COc3ccc4c(c3)CCCC4)o2)cc1	?	-1%	14%	-3	-15	.
Cn1c(O)c(N=NC(=O)c2ccco2)c2ccccc21	-3%	-2%	11%	44*	145*	84%
CCOc1cc(Cl)c(CNCCCN2CCOCC2)cc1OC	?	-6%	-3%	1	.	10%
SMILES	Pf growth 96h	SARS PLP yeast	AMA1-RON2 inh	Cycloheximide cs	Shiga inhibitor	Pf growth 48h
C/C(=N/NC(=O)c1cccs1)c1cccc(NC(=O)C2CC2)c1	?	5%	-11%	38*	95*	31%
O=C1[C@H]2[C@@H](c3ccc(F)cc3)N3C(=O)N(c4cccc(Cl)c4)C(=O)[C@@]3(Cc3ccc(Cl)cc3)[C@H]2C(=O)N1C1CCCCC1	5.2µM*	8%	11%	-2	-3	4.7µM*
O=C(Nc1ccc2ncccc2c1)c1ccccc1Br	27%	-28%	-9%	38*	41*	199%
COCCn1c(=O)[nH]c2cc(C(=O)NCCc3ccc(S(N)(=O)=O)cc3)ccc2c1=O	-6%	4%	-9%	-2	20	11%
COc1ccccc1NC(=O)C(=O)N1CCCC1	?	-2%	7%	19*	60*	72%
Cc1cccc(OCc2nc(-c3ccccn3)n[nH]2)c1	19%	.	?	16	28	18%
Clc1ccc2c(c1)-c1[nH]ncc1CS2	9%	-1%	24%	-2	2	0%
O=c1[nH]c(C2CCN(S(=O)(=O)Cc3ccccc3)CC2)nc2c1nnn2Cc1ccccc1	13%	6%	-8%	0	-9	9.3µM*
O=C(CN1CCCCC1)N/N=C/c1cc2ccccc2nc1Cl	-20%	4%	13%	14	29	-10%
CCC(=O)N1CCN(c2cc3c(cc2F)c(=O)c(C(=O)O)cn3CC)CC1	.	.	-18%	.	.	.
CC(=O)c1c(C)[nH]c(C(=O)NCC2CCCCC2)c1C	30%	-4%	8%	11	63*	14%
O=C(Cc1ccccc1F)Nc1cc(Cl)ccc1N1CCCC1	-12%	-1%	-13%	-3	-5	-27%
Cc1ccc(NC(=O)CSc2ncnc3ccccc23)cc1S(=O)(=O)N1CCCCCC1	?	6%	0%	1	-10	?
COc1ccc(S(=O)(=O)N2CCCCCC2)cc1C(=O)NCc1ccc(C)cc1	12µM*	-3%	15%	.	.	15µM*
O=[N+]([O-])c1ccc(/C=N/NC(=S)Nc2ccc(Cl)cc2Cl)s1	3.3µM*	-7%	54%	11	22	13µM*
O=C(CSc1nncs1)Nc1nccs1	15%	1%	-11%	.	.	0%
O=C(CN1CCCC1)N1c2ccccc2C=Cc2ccccc21	-22%	0%	-4%	-2	14	8%
O=c1[nH]nc(-c2n[nH]c(=O)o2)o1	.	.	22%	.	.	.
CC(Oc1ccc2cc(-c3ccccc3)c(=O)oc2c1)C(=O)NCC1CCC(C(=O)O)CC1 (stereo unspecified)	8%	1%	-1%	8	3	-8%
CCCc1c(-c2ccc(Cl)cc2)ncn1CCc1ccccc1OC	.	.	-22%	.	.	.
CCOC(=O)c1cnc2ccccc2c1Nc1cc(C(=O)O)ccc1C	6%	-1%	-1%	10	19	-24%
